# According to PubChem BioAssay (EPA / NIEHS):
# Several values for one entry are separate records, joined by “and”; a condition that tells them apart may be missing. Equal entries are not always repeated. Results filed as inconclusive are left out. The source holds several records for some structures; these can differ, active in one and inactive in another. Activity calls are given as the source filed them. How the source made its calls: active means hit-call score of the fitted dose curve at least 0.9, where 1 is the maximum; inconclusive means response in the unintended direction; inactive means score below 0.9.
# Assays:
# [1] = molecular target: Estrogen receptor (Homo sapiens) (UniProt P03372); experiment: NVS_NR_hER: NovaScreen (NVS) Nuclear Receptor Binding Assay for human Estrogen Receptor (ER) (AID 2283348)
# Estrogen receptor (Homo sapiens), sequence (P03372 whole entry, looked up, the tested form may be a part): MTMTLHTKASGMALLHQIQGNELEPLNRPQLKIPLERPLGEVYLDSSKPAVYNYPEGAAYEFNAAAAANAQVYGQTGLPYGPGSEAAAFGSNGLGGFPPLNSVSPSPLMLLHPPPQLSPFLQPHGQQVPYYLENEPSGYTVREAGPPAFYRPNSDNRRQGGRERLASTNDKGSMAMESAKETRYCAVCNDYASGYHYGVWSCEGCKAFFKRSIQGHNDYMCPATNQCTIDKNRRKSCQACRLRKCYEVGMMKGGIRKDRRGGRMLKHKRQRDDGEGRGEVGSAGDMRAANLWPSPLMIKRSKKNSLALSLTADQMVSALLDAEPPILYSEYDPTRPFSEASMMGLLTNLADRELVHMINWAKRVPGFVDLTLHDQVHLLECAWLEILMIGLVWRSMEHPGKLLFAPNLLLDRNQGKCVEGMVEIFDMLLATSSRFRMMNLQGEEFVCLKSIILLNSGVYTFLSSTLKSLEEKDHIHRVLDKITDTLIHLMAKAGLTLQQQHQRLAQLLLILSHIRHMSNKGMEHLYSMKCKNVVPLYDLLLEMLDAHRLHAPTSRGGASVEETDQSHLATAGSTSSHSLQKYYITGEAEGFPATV
# Procedure, shortened: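 Scintillation signal from bound radioligand was measured 18 hours after chemical addition to cell-free MCF7 protein extracts, with DMSO as baseline. Activity was scored as signal loss; compounds ran first at 25 uM in duplicate.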
# [2] = molecular target: Estrogen receptor (Homo sapiens) (UniProt P03372); experiment: OT_ER_ERaERa_1440: Odyssey Thera (OT) 24-hour HEK293T Protein-Complementation Assay for Estrogen Receptor-alpha/-alpha Homodimer (AID 2283349);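 further: hits raise fluorescence above DMSO for agonists and antagonists alike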
# Procedure, shortened: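 Protein-fragment complementation between two human ERα ligand-binding domains (aa 310-547) in stably transfected HEK293T cells was monitored after 24 h treatment, using fluorescence intensity relative to vehicle controls.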
# [3] = molecular target: Estrogen receptor (Homo sapiens) (UniProt P03372); experiment: OT_ER_ERaERa_0480: Odyssey Thera (OT) 8-hour HEK293T Protein-Complementation Assay for Estrogen Receptor-alpha/-alpha Homodimer (AID 2283351);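 further: rise in fluorescence from reassembled reporter fragments on ERα LBD homodimer in nucleus or whole cell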
# Procedure, shortened: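 Binding reporter in which dimerisation of ERα LBD (aa 310-547) fusions reconstitutes a fluorescent reporter in HEK293T cells. Compounds incubated 8 h; mean fluorescence intensity increase versus DMSO scored.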
# [4] = molecular target: Estrogen receptor (Homo sapiens) + Estrogen receptor beta (Homo sapiens) (UniProt P03372+Q92731); experiment: OT_ER_ERaERb_0480: Odyssey Thera (OT) 8-hour HEK293T Protein-Complementation Assay for Estrogen Receptor-alpha/-beta Heterodimer (AID 2283352)
# Estrogen receptor (Homo sapiens) + Estrogen receptor beta (Homo sapiens), sequence (P03372 whole entry, looked up, the tested form may be a part): as above
# Estrogen receptor (Homo sapiens) + Estrogen receptor beta (Homo sapiens), sequence (Q92731 whole entry, looked up, the tested form may be a part): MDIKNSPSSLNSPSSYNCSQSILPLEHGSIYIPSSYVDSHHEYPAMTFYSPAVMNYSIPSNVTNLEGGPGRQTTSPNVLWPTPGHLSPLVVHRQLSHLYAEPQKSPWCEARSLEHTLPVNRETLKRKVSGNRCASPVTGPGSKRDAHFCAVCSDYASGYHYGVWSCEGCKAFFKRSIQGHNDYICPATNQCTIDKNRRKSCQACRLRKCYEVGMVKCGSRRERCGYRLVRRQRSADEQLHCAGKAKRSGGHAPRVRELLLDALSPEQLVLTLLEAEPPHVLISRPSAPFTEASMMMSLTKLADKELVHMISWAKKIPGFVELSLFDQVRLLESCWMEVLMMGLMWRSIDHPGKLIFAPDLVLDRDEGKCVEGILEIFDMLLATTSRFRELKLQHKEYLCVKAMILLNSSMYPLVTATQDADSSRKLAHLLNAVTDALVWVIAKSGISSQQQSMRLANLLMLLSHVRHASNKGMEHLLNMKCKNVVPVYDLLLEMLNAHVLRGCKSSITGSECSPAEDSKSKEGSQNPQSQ
# Procedure, shortened: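 Human HEK293T cells were treated for 8 hours and receptor heterodimerisation was detected through reconstitution of a fluorescent reporter split between ER-alpha and ER-beta ligand-binding domains. Activity was analysed as gain of signal against DMSO.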
# [5] = molecular target: Androgen Receptor/SRC-1 Co-activator, AR (gene 367) (UniProt P10275); experiment: OT_AR_ARSRC1_0960: Odyssey Thera (OT) 16-hour HEK293T Protein-Complementation Assay for Androgen Receptor/SRC-1 Co-activator (AID 2283353);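 further: actives raise the signal above DMSO so potency reflects increased AR and SRC-1 complex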
# Androgen Receptor/SRC-1 Co-activator, AR (gene 367), sequence (P10275 whole entry, looked up, the tested form may be a part): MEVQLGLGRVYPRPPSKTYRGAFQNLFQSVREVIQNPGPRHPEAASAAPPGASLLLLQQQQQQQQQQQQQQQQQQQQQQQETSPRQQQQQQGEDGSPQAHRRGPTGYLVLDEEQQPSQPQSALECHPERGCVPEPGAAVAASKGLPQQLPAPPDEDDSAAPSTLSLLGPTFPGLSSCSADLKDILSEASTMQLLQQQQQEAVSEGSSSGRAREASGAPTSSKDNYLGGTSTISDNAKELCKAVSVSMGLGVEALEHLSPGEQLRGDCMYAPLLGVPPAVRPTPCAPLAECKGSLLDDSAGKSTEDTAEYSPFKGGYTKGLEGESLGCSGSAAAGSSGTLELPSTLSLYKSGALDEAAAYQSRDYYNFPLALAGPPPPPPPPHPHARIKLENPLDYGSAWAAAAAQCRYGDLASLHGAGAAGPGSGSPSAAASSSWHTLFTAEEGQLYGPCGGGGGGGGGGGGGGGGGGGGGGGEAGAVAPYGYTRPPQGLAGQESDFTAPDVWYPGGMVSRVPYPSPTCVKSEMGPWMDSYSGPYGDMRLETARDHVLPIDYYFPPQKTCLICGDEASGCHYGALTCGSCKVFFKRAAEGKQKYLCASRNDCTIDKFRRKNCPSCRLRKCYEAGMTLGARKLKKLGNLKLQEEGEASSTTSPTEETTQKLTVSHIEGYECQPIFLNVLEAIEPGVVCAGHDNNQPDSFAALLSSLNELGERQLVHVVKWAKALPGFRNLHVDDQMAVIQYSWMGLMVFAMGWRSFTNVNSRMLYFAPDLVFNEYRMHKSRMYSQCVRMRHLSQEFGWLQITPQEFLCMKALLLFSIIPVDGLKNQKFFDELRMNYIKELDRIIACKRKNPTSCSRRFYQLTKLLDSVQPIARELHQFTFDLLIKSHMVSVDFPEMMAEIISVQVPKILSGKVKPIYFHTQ
# Procedure, shortened: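 Interaction of AR with SRC-1 was followed by YFP fragment complementation in HEK293T cells after 16 h of dosing. Gain of nuclear-over-cytoplasmic 488 nm fluorescence against DMSO controls defined activity.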
# [6] = molecular target: Androgen Receptor/SRC-1 Co-activator, AR (gene 367) (UniProt P10275); experiment: OT_AR_ARSRC1_0480: Odyssey Thera (OT) 8-hour HEK293T Protein-Complementation Assay for Androgen Receptor/SRC-1 Co-activator (AID 2283354);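 further: hits raise the complementation signal above DMSO so AC50 marks enhancers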
# Procedure, shortened: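 Measures AR/SRC-1 binding by Venus YFP fragment complementation in HEK293T stable lines at 8 h post-dose. Imaging quantifies the 488nm nucleus/cytoplasm ratio in ≥400 cells; DMSO defines baseline.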
# [7] = molecular target: Bile acid receptor (Homo sapiens) (UniProt Q96RI1); experiment: NVS_NR_hFXR_Antagonist: NovaScreen (NVS) Nuclear Receptor Binding Assay for human Farnesoid X Receptor Antagonism (FXR) (AID 2283350)
# Bile acid receptor (Homo sapiens), sequence (Q96RI1 whole entry, looked up): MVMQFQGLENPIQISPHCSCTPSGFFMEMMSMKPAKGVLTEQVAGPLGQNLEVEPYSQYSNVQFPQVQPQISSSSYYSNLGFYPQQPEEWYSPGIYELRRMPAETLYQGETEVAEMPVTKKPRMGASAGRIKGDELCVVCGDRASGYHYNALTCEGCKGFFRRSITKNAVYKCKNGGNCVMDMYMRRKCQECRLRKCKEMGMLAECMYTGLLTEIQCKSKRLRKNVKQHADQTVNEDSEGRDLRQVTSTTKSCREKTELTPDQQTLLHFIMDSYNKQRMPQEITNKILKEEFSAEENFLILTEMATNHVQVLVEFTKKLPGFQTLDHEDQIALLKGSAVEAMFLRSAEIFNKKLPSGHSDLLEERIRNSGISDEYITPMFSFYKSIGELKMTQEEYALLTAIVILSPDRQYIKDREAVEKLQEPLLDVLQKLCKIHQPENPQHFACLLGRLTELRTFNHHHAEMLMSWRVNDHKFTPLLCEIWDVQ
# Procedure, shortened: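 Cell-free TR-FRET ligand-binding read-out on human FXR (NR1H4) in antagonist mode, measured 1 h after dosing. Primary screen in duplicate at 25 uM, actives retested in concentration series; signal loss scored versus DMSO.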
# [8] = molecular target: Retinoic acid receptor alpha (Homo sapiens) (UniProt P10276); experiment: NVS_NR_hRAR_Antagonist: NovaScreen (NVS) Nuclear Receptor Binding Assay for human Retinoic Acid Alpha Receptor Antagonism (RAR) (AID 2283358)
# Retinoic acid receptor alpha (Homo sapiens), sequence (P10276 whole entry, looked up): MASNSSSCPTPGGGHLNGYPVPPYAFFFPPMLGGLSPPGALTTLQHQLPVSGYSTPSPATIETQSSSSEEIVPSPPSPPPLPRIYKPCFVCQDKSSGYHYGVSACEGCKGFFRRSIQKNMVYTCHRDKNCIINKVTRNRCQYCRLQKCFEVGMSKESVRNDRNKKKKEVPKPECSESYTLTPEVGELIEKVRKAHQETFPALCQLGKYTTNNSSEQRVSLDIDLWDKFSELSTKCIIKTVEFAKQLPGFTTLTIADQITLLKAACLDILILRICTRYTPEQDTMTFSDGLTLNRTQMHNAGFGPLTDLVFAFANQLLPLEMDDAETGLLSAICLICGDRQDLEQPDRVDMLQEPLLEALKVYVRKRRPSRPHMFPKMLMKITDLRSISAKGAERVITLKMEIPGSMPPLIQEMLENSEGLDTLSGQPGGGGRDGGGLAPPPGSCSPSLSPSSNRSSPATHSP
# Procedure, shortened: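 TR-FRET, cell-free, antagonist format; 2 h incubation after dosing; DMSO = baseline; signal loss fitted; 25 uM duplicate primary, then conc. series.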
# [9] = molecular target: Estrogen receptor beta (Homo sapiens) (UniProt Q92731); experiment: OT_ER_ERbERb_0480: Odyssey Thera (OT) 8-hour HEK293T Protein-Complementation Assay for Estrogen Receptor-beta/-beta Homodimer (AID 2283357);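 further: active means signal gain over DMSO baseline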
# Estrogen receptor beta (Homo sapiens), sequence (Q92731 whole entry, looked up, the tested form may be a part): as the sequence (Q92731 whole entry, looked up, the tested form may be a part) above
# Procedure, shortened: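 Cells (HEK293T, stable ER-beta LBD PCA pair) are treated 8 hours, fixed and Draq5-stained; signal is fluorescence intensity increase relative to vehicle, fitted in the gain direction.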
smiles,measurement,setting,value
Cc1c2ccccc2c(C)c2c1ccc1ccccc12,outcome,[1],inactive
same,outcome,[2],inactive
same,outcome,[3],inactive
same,outcome,[4],inactive
same,AC50,[5],13.7 µM (active)
same,AC50,[6],11.6 µM (active)
CCCCCCCCOC(=O)c1cc(O)c(O)c(O)c1,outcome,[1],inactive
same,AC50,[2],14.4 µM (active)
same,AC50,[3],12.1 µM (active)
same,AC50,[4],11.9 µM (active)
Cc1oc2c(NC(=O)c3c(Cl)cccc3Cl)cccc2c1C(C)(C)O,AC50,[1],13.6 µM (active)
same,outcome,[2],inactive
same,outcome,[3],inactive
CN(C)C(=O)C1(N2CCCCC2)CCN(CC[C@@]2(c3ccc(Cl)c(Cl)c3)CN(C(=O)c3ccccc3)CCO2)CC1,outcome,[1],inactive
same,outcome,[2],inactive
same,AC50,[5],11.8 µM (active)
same,AC50,[6],16.6 µM (active)
CN1C(=O)N(c2ccccc2Br)Cc2cnc(Nc3ccc4c(c3)OCC(CO)O4)nc21 (stereo unspecified),outcome,[2],inactive
same,AC50,[7],37.4 nM (active)
same,outcome,[3],inactive
same,outcome,[4],inactive
same,outcome,[8],inactive
CCCCCc1ccc(N)cc1,outcome,[1],inactive
same,outcome,[2],inactive
same,AC50,[3],67 µM (active) and 67.6 µM (active)
same,outcome,[3],inactive
same,AC50,[4],46.8 µM (active) and 40 µM (active) and 53.9 µM (active)
same,outcome,[4],inactive
CCCCCCCCN(C)CCCCCCCC,outcome,[1],inactive
same,outcome,[2],inactive
same,outcome,[3],inactive
CN(C)c1ccc(C(=C2C=CC(=[N+](C)C)C=C2)c2ccc(N(C)C)cc2)cc1,outcome,[1],inactive
same,outcome,[2],inactive
same,outcome,[3],inactive
same,AC50,[5],0.273 µM (active)
same,AC50,[6],3.28 µM (active)
CCCCCCCCOc1ccc(C(=O)c2ccccc2)c(O)c1,outcome,[2],inactive
same,outcome,[3],inactive
O=c1[nH]sc2ccccc12,outcome,[2],inactive
same,outcome,[7],inactive
same,outcome,[3],inactive
same,outcome,[9],inactive
CC(C)(O)c1ccc(CNC(=O)c2cccnc2Oc2ccc3nonc3c2)cc1,outcome,[1],inactive
same,outcome,[2],inactive
same,outcome,[3],inactive
CCN(Cc1cccnc1)C(=O)c1cccc(Cl)c1[C@]1(C)C(=O)N(Cc2ccc(OC)cc2OC)c2ccc(Cl)cc21,AC50,[1],7.99 µM (active)
same,outcome,[2],inactive
same,outcome,[3],inactive
same,outcome,[4],inactive
same,AC50,[5],2.59 µM (active)
same,outcome,[6],inactive
same,outcome,[9],inactive
Cc1cn([C@H]2C[C@H](N=[N+]=[N-])[C@@H](CO)O2)c(=O)[nH]c1=O,outcome,[2],inactive
CC(C)(C)c1cc(/C=C2\SC(N)=NC2=O)cc(C(C)(C)C)c1O,outcome,[1],inactive
same,outcome,[2],inactive
same,outcome,[3],inactive
